According to PubChem BioAssay (NCATS):
Records with an inconclusive call do not appear. Active and inactive are the calls of the source. Calls follow the shape of the dose curve; as a rule, active = well fitted cell-killing curve with a large enough effect; inconclusive = small, poorly fitted or top-dose-only effect, or effect the other way; inactive = flat fitted curve, though single readings scatter.

Experiments:
Assay in all cases: Primary qHTS to identify gynecologic anti-cancer compounds using libraries of approved drugs and bioactive compounds (AID 1345084); also: nearly all actives have a fitted effect of over 55% in size
[1] = system: CASKI; settings: Gynecologic cancer cell panel viability, ATPlite luminescence, 48 h; series mostly up to 57.5 µM
Procedure, shortened: (§1)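 Five-point cytotoxicity, 48 h drug exposure at 37 C, 5% CO2, on cells seeded 16 h beforehand. ATP content read by ATPlite luminescence.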

[2] = system: Es-2; settings: Gynecologic cancer cell panel viability, ATPlite luminescence, 48 h; series mostly up to 57.5 µM
Procedure, shortened: as §1

[3] = system: HeLa; settings: Gynecologic cancer cell panel viability, ATPlite luminescence, 48 h; series mostly up to 57.5 µM
Procedure, shortened: as §1

[4] = system: Hek293T; settings: Gynecologic cancer cell panel viability, ATPlite luminescence, 48 h, control line for the selectivity index; series mostly up to 57.5 µM
Procedure, shortened: as §1

[5] = system: JEG-3; settings: Gynecologic cancer cell panel viability, ATPlite luminescence, 48 h; series mostly up to 57.5 µM
Procedure, shortened: as §1

[6] = system: OV90; settings: Gynecologic cancer cell panel viability, ATPlite luminescence, 48 h; series mostly up to 57.5 µM
Procedure, shortened: as §1

[7] = system: PA-1; settings: Gynecologic cancer cell panel viability, ATPlite luminescence, 48 h; series mostly up to 57.5 µM
Procedure, shortened: as §1

[8] = system: SKOV3; settings: Gynecologic cancer cell panel viability, ATPlite luminescence, 48 h; series mostly up to 57.5 µM
Procedure, shortened: as §1

[9] = system: Tov-21-G; settings: Gynecologic cancer cell panel viability, ATPlite luminescence, 48 h; series mostly up to 57.5 µM
Procedure, shortened: as §1

[10] = system: Tov112D; settings: Gynecologic cancer cell panel viability, ATPlite luminescence, 48 h; series mostly up to 57.5 µM
Procedure, shortened: as §1

Measured: Potency

O=C(O)Cn1cnnn1
inactive: all assays above

COc1ccc2cc(C=O)ccc2c1
inactive: all assays above

CCN(CC)CC(=O)Nc1c(C)cccc1C(=O)OC
inactive: all assays above

CCCCCCCCCCCCCCCCCCN(C)C
inactive: all assays above

C[N+]1(C)CCC(OC(=O)C(O)(c2ccccc2)C2CCCC2)C1 (stereo not drawn)
inactive: all assays above

Cc1ccc(C(C)OC(=O)C2(C)CCC(C(=O)O)C2(C)C)cc1 (stereo not drawn)
inactive: all assays above

O=C1NC(c2ccccc2)(c2ccccc2)C(=O)N1COP(=O)(O)O
inactive: all assays above

COCCOCC(OC)OC
inactive: all assays above

CN1C(=O)CC(C)(c2ccccc2)C1=O (stereo not drawn)
inactive: all assays above

CCOc1ncc(F)c(=O)[nH]1
inactive: all assays above

O=C(O)Cc1ccc(OCCNC[C@H](O)c2ccccc2)cc1
inactive: all assays above

O=C1CC(c2ccc(Cl)cc2)CC(=O)N1
inactive: all assays above

O=C(O)Cn1c(=O)n(Cc2ccc(Br)cc2F)c(=O)c2ccc(Cl)cc21
inactive: all assays above

O=C(O)c1ccccc1S
inactive: all assays above

Cc1cccc(N(C)C(=S)Oc2ccc3c(c2)CCC3)c1
inactive: all assays above

CN1CCN(N)CC1
inactive: all assays above

O=C(NO)c1ccccc1
inactive: all assays above

COC(=O)/C=C\C(=O)OC
inactive: all assays above

CN(C)CCN1CCN(c2cccc(Cl)c2)C1=O
inactive: all assays above

C#CC(C)(CC)OC(=O)c1ccccc1C(=O)O (stereo not drawn)
inactive: all assays above

Cc1cccc(C)c1NC(=O)c1ccc(N)cc1
inactive: all assays above

N#CC1(c2ccc(F)cc2)CCC(=O)CC1
inactive: all assays above

CC(=O)OCC(=O)[C@@]1(O)[C@H](OC(C)=O)C[C@H]2[C@@H]3CCC4=CC(=O)C=C[C@]4(C)[C@@]3(F)[C@@H](O)C[C@@]21C
inactive: all assays above

Cc1ccc(-c2ccccc2C#N)cc1
inactive: all assays above

CCOc1ccc(NS(=O)(=O)c2ccc(N)cc2)nn1
inactive: all assays above

CCC1(c2cnc[nH]2)Cc2ccccc2C1
inactive: all assays above

C1N2CN3CN1CN(C2)C3
inactive: all assays above

COC(=O)c1ccc(NC(C)=O)cc1OC
inactive: all assays above

O=C(O)c1ccc(OCCN2CCCCC2)cc1
inactive: all assays above

CC1c2ccccc2CN1NC(=O)c1ccc(Cl)c(S(N)(=O)=O)c1 (stereo not drawn)
inactive: all assays above

CO[C@@H]1[C@@H](O[C@@H]2O[C@H](C)[C@@H](O[C@H]3C[C@@](C)(O)[C@@H](O)[C@H](C)O3)[C@H](N(C)C)[C@H]2O)[C@@H](CC=O)C[C@@H](C)[C@@H](O[C@@H]2CC[C@H](N(C)C)[C@@H](C)O2)/C=C/C=C/C[C@@H](C)OC(=O)C[C@H]1OC(C)=O
inactive: all assays above

CC(C)NC(=O)c1ccc(C=O)cc1
inactive: all assays above

CCC(C(=O)OCCN1CCOC(c2ccccc2)C1C)c1ccccc1 (stereo not drawn)
inactive: all assays above

NCC(=O)O
not listed: [9] | [10]
inactive: all other assays above

C[C@]12CCC(=O)C=C1CC[C@@H]1[C@@H]2[C@@H](O)C[C@@]2(C)[C@H]1CC[C@]2(O)C(=O)COC(=O)CCC(=O)O
inactive: all assays above

Cc1cc(C(C)(C)C)c(O)c(C(C)(C)C)c1
inactive: all assays above

Nc1c(NC/C=C\COc2cc(CN3CCCCC3)ccn2)c(=O)c1=O
inactive: all assays above

C[N+](C)(CCOc1ccccc1)Cc1cccs1
inactive: all assays above

CO[C@]1(NC(=O)CSC(F)F)C(=O)N2C(C(=O)O)=C(CSc3nnnn3CCO)CO[C@H]21
inactive: all assays above

CO/N=C(/C(=O)N[C@@H]1C(=O)N2C(C(=O)O)=C(Cn3nnc(C)n3)CS[C@H]12)c1csc(N)n1
inactive: all assays above

CC(=O)CC/C=C(\C)CC/C=C(\C)CC/C=C(\C)CCC=C(C)C
inactive: all assays above

CCOC(=O)c1ccc(OCCN2C[C@H](O)[C@@H](O)[C@H](O)[C@H]2CO)cc1
inactive: all assays above

O=C1CC[C@H](C(=O)N2CCCCC2)N1
inactive: all assays above

CCOC(=O)[C@H](CCc1ccccc1)N[C@@H](C)C(=O)N(CC(=O)O)C1Cc2ccccc2C1
inactive: all assays above

CCOC(=O)CN1CCCC1=O
inactive: all assays above

O=C1CC2(CCCC2)CC(=O)N1CCNCC1COc2ccccc2O1 (stereo not drawn)
inactive: all assays above
